Compound activity deposited in PubChem by Center for Chemical Genomics, University of Michigan.
This is one part of a sample in which hits are shown more often than they occur.
Dicer inh = human Dicer pre-microRNA cleavage inhibition | Q9UPY3 | cat-ELCCA pre-miR-21 Dicer processing, chemiluminescence; hits give high values | z-score at 25 µM | 47,000 tested, 6% active; in the data active = z-score above about 3, passing the limit was not always enough;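 also: plate controls were vehicle for no effect and no enzyme for full effect; higher signal means more uncleaved substrate so more Dicer inhibition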
* hit, by the source's call.

What do the screens show for `COc1cc(CN2CCN(Cc3cccc4ccccc34)CC2)cc(OC)c1`?
Dicer inh: 3.7*

Results for COC(=O)NC(=O)c1ccc(Oc2ccc(C(F)(F)F)cc2[N+](=O)[O-])cc1 ?
Dicer inh: 2.6

How did Cc1cc(Cc2ccc(N)c(C)c2)ccc1N do in these assays?
Dicer inh: 1.1

Results for CN(n1cnc2ccccc2c1=O)S(C)(=O)=O ?
Dicer inh: 3*

Results for CNC(=O)n1nccc1-c1sc2ccccc2c1C ?
Dicer inh: -3.8

What do the screens show for `Cc1nn(Cc2ccc(C(=O)O)cc2)c(C)c1Cl`?
Dicer inh: 0.68

Results for CC1=C(C#N)C(c2ccccc2F)C2=C(CCCC2=O)N1 (centres undefined) ?
Dicer inh: 6.6

How did CC(C)(C)c1ccccc1NC(=O)Nc1nc(-c2ccc(F)c(F)c2)cs1 do in these assays?
Dicer inh: 3.7*

How did COc1ccc(NC(=O)Nc2nnc(-c3ccncc3)s2)cc1 do in these assays?
Dicer inh: 4.2*

How did CCCc1nnc(N2C(=O)c3oc4ccc(F)cc4c(=O)c3C2c2ccccc2F)s1 (centres undefined) do in these assays?
Dicer inh: -0.9

What do the screens show for `N#Cc1nc(COc2ccc(F)cc2)oc1NCc1cccnc1`?
Dicer inh: 1.5

How did O=C(CS(=O)(=O)c1ccc(Br)cc1)c1ccccc1 do in these assays?
Dicer inh: 3.8*

What do the screens show for `CC(C)(C)SCCNC(=O)C(C)(C)C`?
Dicer inh: -0.43

How did c1ccc2[nH]c(CCCc3nc4ccccc4[nH]3)nc2c1 do in these assays?
Dicer inh: 2.5

Results for CCOC(=O)COc1ccc2c(=O)c(Oc3cccc(C)c3)c(C(F)(F)F)oc2c1 ?
Dicer inh: -0.9

How did NC(=O)Cn1c(=O)n(-c2cccc(Cl)c2)c(=O)c2cc(-c3ccccc3)sc21 do in these assays?
Dicer inh: -0.38

How did CSc1ccc(/C=C/c2nc(=O)c3ccccc3o2)cc1 do in these assays?
Dicer inh: 1.2

How did Cc1ccccc1C(Nc1ccccn1)c1ccc2cccnc2c1O (centres undefined) do in these assays?
Dicer inh: 5.7*

What do the screens show for `Cc1ccc(C2OC3(C(=O)c4ccccc4C3=O)C3C(=O)N(c4cccc(Cl)c4)C(=O)C23)cc1` (centres undefined)?
Dicer inh: -0.17

How did O=C(O)c1c2ccccc2nc2ccccc12 do in these assays?
Dicer inh: 0.11

How did CCS(=O)(=O)N1CCN(Cc2c[nH]c3ccccc23)CC1 do in these assays?
Dicer inh: 3.5*

What do the screens show for `COc1ccc(S(=O)(=O)N2CCN(S(=O)(=O)c3ccc(Cl)cc3)CC2)cc1`?
Dicer inh: 0.66

How did O=C1C2C(c3ccccc3)OC3(C(=O)c4ccccc4C3=O)C2C(=O)N1c1ccc(Cl)cc1 (centres undefined) do in these assays?
Dicer inh: 0.34

What do the screens show for `CCc1ccc(C2c3c(oc4ccccc4c3=O)C(=O)N2c2nncs2)cc1` (centres undefined)?
Dicer inh: -0.35

What do the screens show for `c1ccc(-c2nnc3sc(-c4cccs4)nn23)cc1`?
Dicer inh: -0.93

What do the screens show for `Cc1ccc(C2c3c(oc4ccc(C)cc4c3=O)C(=O)N2c2nc(C)c(C)s2)cc1` (centres undefined)?
Dicer inh: -0.17

How did COCCCNC(=S)NNC(=S)Nc1cccc(C(F)(F)F)c1 do in these assays?
Dicer inh: 0.98

Results for COC(OC)c1ccc2c(N)c(C(=O)c3ccc(C)cc3)sc2n1 ?
Dicer inh: 0.42

What do the screens show for `NC(=O)c1c(NC(=O)CSc2nnnn2-c2ccccc2)sc2c1CCC2`?
Dicer inh: -1.4

What do the screens show for `Cc1cccc(Nc2ccc(-c3ccccc3)nn2)c1`?
Dicer inh: 1.5

Results for c1ccc2oc(NC3=NCN(Cc4ccc5c(c4)OCO5)CN3)nc2c1 ?
Dicer inh: 2.3

What do the screens show for `O=C(Nc1cccc2cccnc12)c1cccs1`?
Dicer inh: -1.1

Results for CC(C)CC(NC(=O)Cc1ccsc1)C(=O)NN (centres undefined) ?
Dicer inh: -2.8

Results for Nc1nnc(SCC(=O)N2CCc3ccccc3C2)s1 ?
Dicer inh: 1.8

How did Cc1ccc(C(=O)N(Cc2ccccc2)C(C)C)cc1 do in these assays?
Dicer inh: 1.4

How did O=C1CCCc2c1cc(C(=O)NC1CCSC1=O)c(=O)n2-c1ccccc1 (centres undefined) do in these assays?
Dicer inh: 1.2

Results for COc1cc(CNCc2cc(Br)ccc2OC)cc(OC)c1 ?
Dicer inh: 0.2

What do the screens show for `Cc1ccc(NC2=NC(c3ccccc3)n3c(nc(C)cc3=O)N2)c(C)c1` (centres undefined)?
Dicer inh: 2

What do the screens show for `FC(F)(F)c1ccc(-c2n[nH]c(=S)o2)cc1`?
Dicer inh: 0.29

Results for Cn1c(=O)c2c(nc(Cl)n2Cc2ccccc2Cl)n(C)c1=O ?
Dicer inh: 2.3

How did C=CCOc1cccc(C(Nc2cccc(C)n2)c2ccc3cccnc3c2O)c1 (centres undefined) do in these assays?
Dicer inh: 1.4

What do the screens show for `COc1cc(OC)c(C(F)(F)F)cc1NCN1C(=O)CCC1=O`?
Dicer inh: 0.78

What do the screens show for `CC(Sc1nc2ccccc2[nH]1)c1nc2ccccc2c(=O)[nH]1` (centres undefined)?
Dicer inh: 2.2

Results for Clc1ccccc1-c1noc(-c2cccs2)n1 ?
Dicer inh: -0.76

Results for COc1ccc(Br)cc1[C@@H]1Nc2ccc(C(=O)O)cc2[C@@H]2C=CC[C@@H]21 ?
Dicer inh: 1.1

Results for CCCc1cc(=O)oc2cc(OCC(=O)OCC)ccc12 ?
Dicer inh: 1.3

Results for O=C(O)CCCC(=O)Nc1ccn(-c2ccccc2)n1 ?
Dicer inh: 0.09

What do the screens show for `Nc1cccc2c(S(=O)(=O)N3CCOCC3)cccc12`?
Dicer inh: -2.6

Results for O=C(CN1c2ccccc2Sc2ccccc21)NNC(=S)Nc1ccccc1 ?
Dicer inh: 5.2*

Results for O=c1oc(/C=C/c2ccco2)nc2ccccc12 ?
Dicer inh: 18*

What do the screens show for `CC1CC(C)(C)N(C(=O)Nc2cccc(Cl)c2)c2ccccc21` (centres undefined)?
Dicer inh: 6.6*

How did Cc1cc(=O)oc2cc(OS(=O)(=O)c3cc(C(F)(F)F)cc(C(F)(F)F)c3)c(Cl)cc12 do in these assays?
Dicer inh: 4.2*

Results for OCCCNc1ncnc2c1sc1nc(-c3ccccc3)c3c(c12)CCCC3 ?
Dicer inh: -0.45

Results for CCCOC(=O)C(C)Oc1ccc2c(=O)c(-c3ccc(Cl)cc3)coc2c1 (centres undefined) ?
Dicer inh: 3.2*

Results for Cc1[nH]c2ccccc2c(=O)c1CN(C)C ?
Dicer inh: -0.83

How did O=C(NC1CCSC1=O)c1ccc(-c2ccccc2)cc1 (centres undefined) do in these assays?
Dicer inh: -1.8

What do the screens show for `O=C(COC(=O)c1ccccc1Cl)c1ccc(Br)cc1`?
Dicer inh: -0.43

What do the screens show for `O=S(=O)(n1nccc1C(c1ccccc1)c1ccccc1)C(F)(F)F`?
Dicer inh: 0.02

Results for COC(=O)c1ccc(Oc2nc(N(C)C)nc(N(C)C)n2)cc1 ?
Dicer inh: -0.06

What do the screens show for `O=C(CC1(O)C(=O)N(Cc2ccccc2)c2ccc(Br)cc21)c1ccc2c(c1)OCO2` (centres undefined)?
Dicer inh: 2.8

How did Cc1nc2ccccc2c2c1C(=O)N(c1ccccc1C(=O)OCC(=O)C(C)(C)C)C2=O do in these assays?
Dicer inh: 4.7*

How did COc1ccc(OCc2nc3ccccc3n2CCOc2ccccc2)cc1 do in these assays?
Dicer inh: -0.12

Results for CCCCOC(=O)C1=C(C)NC2=C(C(=O)CC(C)(C)C2)C1c1ccc(OCC)c(OC)c1 (centres undefined) ?
Dicer inh: -0.43

Results for Clc1ccccc1-n1ncnc1-c1cccc(Br)c1 ?
Dicer inh: 0.33
